In article PMC4336329 (PLoS ONE, 2015):
Out of some 310,000 compounds screened, about 2,200 (0.71%) showed an effect of 50% or more. Effects have a minus sign here. This is one part of a sample in which strong results are shown more often than they occur.

molecular target: human ether-à-go-go-related gene (hERG) potassium channel (human, UniProt Q12809); assay: primary screen, population patch clamp on CHO cells stably expressing hERG; higher = less effect of the substance
Sequence (Q12809 whole entry, looked up): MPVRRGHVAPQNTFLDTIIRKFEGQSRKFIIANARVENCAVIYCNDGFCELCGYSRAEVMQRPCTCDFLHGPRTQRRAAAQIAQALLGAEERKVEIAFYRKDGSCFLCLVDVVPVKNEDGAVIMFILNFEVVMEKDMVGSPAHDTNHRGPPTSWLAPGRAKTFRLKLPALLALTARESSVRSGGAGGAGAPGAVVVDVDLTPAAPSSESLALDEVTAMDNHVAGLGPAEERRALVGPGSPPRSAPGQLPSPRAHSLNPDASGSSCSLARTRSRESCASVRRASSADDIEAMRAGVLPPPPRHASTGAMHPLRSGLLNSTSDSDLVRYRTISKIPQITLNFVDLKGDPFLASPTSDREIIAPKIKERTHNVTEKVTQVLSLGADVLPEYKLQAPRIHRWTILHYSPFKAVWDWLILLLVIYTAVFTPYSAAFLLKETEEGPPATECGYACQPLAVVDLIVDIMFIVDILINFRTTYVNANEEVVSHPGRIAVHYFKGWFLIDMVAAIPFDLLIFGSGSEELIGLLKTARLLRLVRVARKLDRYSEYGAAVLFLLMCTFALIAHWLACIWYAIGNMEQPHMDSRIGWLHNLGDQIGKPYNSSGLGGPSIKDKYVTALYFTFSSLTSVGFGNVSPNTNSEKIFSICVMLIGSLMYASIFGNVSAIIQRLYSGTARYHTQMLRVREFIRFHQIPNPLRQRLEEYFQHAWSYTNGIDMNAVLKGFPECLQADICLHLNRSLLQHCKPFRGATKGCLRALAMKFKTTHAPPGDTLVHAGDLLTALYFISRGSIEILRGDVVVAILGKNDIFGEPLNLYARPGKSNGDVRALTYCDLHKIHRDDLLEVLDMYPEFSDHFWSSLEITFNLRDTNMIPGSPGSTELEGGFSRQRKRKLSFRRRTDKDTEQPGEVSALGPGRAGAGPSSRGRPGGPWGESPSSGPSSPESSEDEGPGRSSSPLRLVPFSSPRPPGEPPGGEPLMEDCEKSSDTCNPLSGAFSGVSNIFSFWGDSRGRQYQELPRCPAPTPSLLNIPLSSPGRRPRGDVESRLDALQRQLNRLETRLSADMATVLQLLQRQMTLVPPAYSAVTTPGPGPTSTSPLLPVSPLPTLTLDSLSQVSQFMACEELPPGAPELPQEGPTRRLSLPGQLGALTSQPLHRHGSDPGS

SMILES	hERG current change (%, negative = inhibition) at 1uM
COC(=O)c1ccc(N2C(=O)CC(N(C)Cc3ccccc3)C2=O)cc1 (stereo not shown)	13.1%
CCn1c(=O)c(C(=O)CN(C)Cc2ccc(F)cc2)c(N)n(Cc2ccccc2)c1=O	-33.6%
Cc1cccc(-c2nc(CN3CCCC(C(=O)NC4CCCC4)C3)c(C)o2)c1 (stereo not shown)	-26.4%
COc1ccc(CN2CCC(CO)(Cc3ccccc3C(F)(F)F)CC2)c(F)c1	-53%
O=C(CNS(=O)(=O)c1cccc(C(F)(F)F)c1)Nc1ccccc1F	-2.49%
COc1ccc(CNCc2c(F)cccc2F)cc1OC.O=C(O)C(=O)O	14.6%
C=CCn1c(=N)c(C(=O)OCC)cc2c(=O)n3cccc(C)c3nc21	-73.7%
COCCN(Cc1cc2cc(C)ccc2n2nnnc12)C(=S)Nc1ccccc1C	17%
CCOc1ccc(N2CC(C(=O)Nc3ccc(S(=O)(=O)N4CCCC4)cc3)CC2=O)cc1 (stereo not shown)	6.22%
O=C(c1cccc([N+](=O)[O-])c1)N1CCN(C(=O)c2ccco2)CC1	0.101%
O=C(NCc1ccc(Cl)cc1)c1noc2c1CCCCC2	-6.49%
CCCOc1cccc(C(=O)NCCNC(=O)c2ccco2)c1	18.6%
COc1ccc(OCCN2CCN(C(=O)c3ccc(OC(F)F)c(OC)c3)CC2)cc1	-62.6%
COc1cc(CCC(=O)N2CCN(c3ccccc3)CC2)cc(OC)c1OC	-0.0932%
CC(C)CCN1CCN(Cc2ccc3nsnc3c2)CC1CCO (stereo not shown)	-21.3%
CC(NCC(=O)Nc1ccccc1C(=O)NC1CC1)c1ccc(S(C)(=O)=O)cc1 (stereo not shown)	10.9%
CCOc1ccc(N2C(=O)CC(NCCNc3ccc([N+](=O)[O-])cn3)C2=O)cc1 (stereo not shown)	-37.8%
Cl.NS(=O)(=O)c1ccc(CCNCc2ccccc2OCc2ccc(Cl)cc2)cc1	-70.5%
COc1ccc(CCC(C)NCCc2ccc(Cl)cc2Cl)cc1 (stereo not shown)	-50.1%
COc1cc2c3nnc(-c4ccc(F)cc4)c-3cn(Cc3ccc(C)cc3)c2cc1OC	13.5%
COc1cccc(N2CC(C(=O)OC(C)C(=O)c3ccccc3)CC2=O)c1 (stereo not shown)	5.64%
COc1ccc(N2CCN(CC(=O)Nc3ccc(SC(F)F)cc3)CC2)cc1	-35.8%
O=c1c2ccccc2n2cnnc2n1-c1ccccc1	2.26%
Cc1nn(C(C)C(=O)Nc2ccc(Cl)cn2)c(C)c1[N+](=O)[O-] (stereo not shown)	2.84%
O=C(Oc1ccc2ccc(=O)oc2c1)c1ccccc1	9.28%
